An excerpt weighted towards active compounds, which were near 2.7% of everything screened.
Nrf2 inh – inhibitors of Nrf2 signaling | A549 ARE-Fluc reporter, luciferase luminescence, 18-24 h | Potency, µM (highest dose often 46 µM), hits mostly inhibitors | hit rate 2.1% among 360,000; further: nearly all actives have a fitted effect of over 60% in size
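Two sequential reads on A549 ARE_Fluc cells exposed to compound for 18-24 h: a CellTiter-Fluor fluorescence read for viability, then a luciferase luminescence read for Nrf2/ARE activity.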
ERG-DNA inh – inhibitors of human ERG Ets domain-DNA interaction; Potency, µM (highest dose often 76.9 µM), actives largely listed as inhibitors; fluorescence polarization, His-ERG Ets domain / labelled DNA; AID 624246; hit rate 0.028% among 370,000; active means well fitted inhibition curve with a large enough effect in the polarisation, with a control signal flat; inconclusive means small, poorly fitted or top-dose-only effect, or effect the other way, or a change in a side signal; inactive means no such curve, though single readings can be large or run the other way; the % refers to the polarisation;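 further: polarization taken with two DNA probes labelled with fluorescein and Texas red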
Target sequence (P11308 whole entry, looked up, the tested form may be a part): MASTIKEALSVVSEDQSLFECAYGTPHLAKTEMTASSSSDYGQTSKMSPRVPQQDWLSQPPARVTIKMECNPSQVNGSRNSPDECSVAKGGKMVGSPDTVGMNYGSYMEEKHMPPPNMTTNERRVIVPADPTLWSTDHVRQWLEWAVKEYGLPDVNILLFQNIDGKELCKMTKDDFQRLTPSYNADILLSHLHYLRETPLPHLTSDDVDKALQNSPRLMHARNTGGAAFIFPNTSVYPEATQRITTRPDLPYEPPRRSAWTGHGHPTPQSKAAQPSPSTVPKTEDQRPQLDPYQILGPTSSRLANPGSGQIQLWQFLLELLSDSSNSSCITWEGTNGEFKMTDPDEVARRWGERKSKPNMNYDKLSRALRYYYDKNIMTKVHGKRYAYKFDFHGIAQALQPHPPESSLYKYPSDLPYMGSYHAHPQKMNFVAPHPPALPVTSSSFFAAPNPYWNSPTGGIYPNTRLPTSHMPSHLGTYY
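His-tagged ERG Ets domain (1 uM in the protein solution; 300mM KCl, 50mM Tris-HCl, 1mM EDTA, 1mM DTT, pH 7.5) received compound, then a probe mix of 5 nM fluorescein-DNA and 100nM Texas-615-DNA. Fluorescence polarization was read for both dyes.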
Nrf2 ARE act – activates Nrf2 signaling; hit rate 0.31% among 410,000; AREc32 ARE-luciferase reporter (MCF7-derived line), luminescence, 24 h; Potency, µM (series often up to 46.1 µM), most hits filed as activators; further: nearly all actives have a fitted effect of over 65% in size
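AREc32_Fluc, 1000 cells/well, OPTI-MEM + 5% FBS, o/n 37 deg C 5% CO2; 23 nL cpd by pin tool, 24 hr; Steady-Glo 30 min RT, luminescence.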
ALOX12 inh – ALOX12 (human) lipoxygenase inhibition; P18054; purified 12hLO, xylenol orange hydroperoxide absorbance; Potency, µM (top dose mostly 108 µM), hits mostly inhibitors; hit rate 1.1% among 580,000; AID 1671190
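Hydroperoxide product was detected by ferrous iron/xylenol orange as the 573 to 405 nm absorbance ratio. Arachidonic acid at 40 uM (final) was turned over for 30 min at room temperature by 150 nM human 12hLO, pH 7.0 Hepes buffer, after 15 min compound preincubation.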
A549 tox – A549 cytotoxicity, counter-screen for Nrf2 inhibitors. A549 ARE-Fluc cells, CellTiter-Fluor viability, 18-24 h. Potency, µM (series often up to 46 µM), most hits filed as inhibitors. hit rate 0.16% among 390,000
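A549 ARE_Fluc cells in 5% FBS OPTI-MEM were exposed to compounds in concentration-response for 18-24 h at 37 deg C. Viability was read by CellTiter-Fluor fluorescence (Ex 405/Em 525) after 30 min, before the luciferase read.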
LDHA block – LDHA (human) enzyme inhibition; P00338; purified LDHA, NADH/diaphorase-resazurin fluorescence; active compounds read low; activity change, % (values are at about 110 or 230 µM); hit rate 0.15% among 480,000; in the data active means activity change below about -30%; inconclusive means mostly about -25% to -30%
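Resorufin fluorescence (ex540/em590), read at 0 and 20 min after diaphorase/resazurin addition, reports the NADH left after a 5 min room-temperature reaction of 2 nM human LDH5 with 0.06 mM NADH and 0.2 mM pyruvate.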
Numbers stand for hits; 0 = inactive; ? = inconclusive; - = no result given; ! = repeats disagree; [ ] = another dose, or the depositor's remark. Unless noted, the call rests on the fitted dose curve; in most records, active means well fitted curve in the direction sought with a large enough effect; inconclusive means small, poorly fitted or top-dose-only effect, or another doubt; inactive means no such curve, though single readings can be large; an effect the other way counts as inactive or inconclusive.

SMILES | Nrf2 inh | ERG-DNA inh | Nrf2 ARE act | ALOX12 inh | A549 tox | LDHA block
COc1ccc(-c2ccc3[nH]c4c(c3c2)CCN2C(=O)[C@@H]([C@H](C)O)[C@@H](N(C)C(=O)Nc3ccc(F)cc3)C[C@@H]42)cc1 | - | - | 0 | ? | - | -30.8
Cc1cccc(C)c1-n1nnnc1SCC(=O)c1ccc(Br)s1 | - | - | - | 0 | - | 0
COc1ccc(Cn2c(=O)[nH]c3cc(C(=O)N4CCN(c5ccccc5F)CC4)ccc3c2=O)cc1 | 0 | 0 | 0 | 0 | 0 | 0
CCn1cc(S(=O)(=O)N2CCN(c3ccccc3C)CC2)cn1 | - | - | - | 0 | - | 0
S=C1NC2=C(CCCC2=C2SCCS2)C(c2ccccc2)N1 (configuration not stated) | ? | 0 | 22.4µM | ? | 0 | 0
COCCN(Cc1cc2cc3c(cc2nc1Cl)OCO3)C(=O)Nc1ccc(F)cc1 | 13µM | - | 0 | 0 | 0 | 0
Cc1cc(NC(=O)COC(=O)c2cc([N+](=O)[O-])ccc2N2CCOCC2)ccc1Br | 18µM | 0 | 0 | ? | ? | 0
CSc1ccc(Cl)c(C(=O)NCCOc2ccccc2)c1 | ? | 0 | 0 | 0 | 0 | 0
CC1=C(c2ccc(Cl)cc2)[N+](=O)C(C)(c2ccccc2)N1[O-] (configuration not stated) | - | - | - | 0 | - | 0
CC(C)COC(=O)C(C#N)c1nc2ccccc2nc1Cl (configuration not stated) | - | - | - | ? | - | 0
COc1ccccc1CN(C)CC(=O)Nc1ccccc1-c1ccccc1 | 23.1µM | 0 | 0 | 0 | ? | 0
COC(=O)Cn1c(=O)c2c3c(sc2n(Cc2ccc(F)cc2)c1=O)COC(C)(C)C3 | - | - | - | 0 | - | 0
O=C(N/N=C/c1cccc([N+](=O)[O-])c1)c1cccc2cc[nH]c12 | 0 | 0 | ? | 0 | 0 | 0
COc1ccc(NC(=O)C#Cc2ccccc2)cc1OC | 8.2µM | 0 | 0[9.22 µM] | 0 | 0 | 0
FC(F)(F)Oc1ccc(Nc2cnc3ccc(N4CCOCC4)nn23)cc1 | - | - | - | 0 | - | -
O=C(Nc1nc(=O)c2ccccc2s1)c1ccccc1 | ? | 0 | 2µM | ? | 0 | 0
Cc1ccc(NC(=O)CSc2ccccc2C(=O)Nc2ccc3c(c2)OCCCO3)cc1 | - | - | - | 10µM | - | ?
CCN1/C(=C/c2ccc3cc(C)ccc3[n+]2CC)Sc2cc(C)ccc21 | 4.6µM | 0 | 0 | 35µM | ? | ?
COc1ccc(C(=O)Nc2cccc3cccnc23)cc1Cl | - | - | - | ? | - | 0
COc1ccc(NC(=O)CSc2nc(-c3ccc(F)cc3)[nH]c2-c2ccc(C)cc2)cc1OC | ? | 0 | 0 | 0 | ? | 0
N#Cc1ccc(OCC(O)CN2CCN(CC(O)COc3ccc(C#N)cc3)CC2)cc1 (configuration not stated) | ? | 0 | 0 | 0 | 0 | 0
CCOCCCNCc1ccc(F)cc1Cl | - | - | - | ? | - | 0
Cc1ccccc1[C@H]1C[C@@H](O)[C@@H](O)[C@@H]1NC(=O)c1nc2ccccc2s1 | - | - | - | 45µM | - | -
O=[N+]([O-])c1cc(-c2nc(-c3ccccc3)no2)ccc1N1CCOCC1 | 23µM | 0 | 0 | 0 | 0 | 0
O=C1CCC2(CCN(C(=O)c3ccco3)CC2)CN1CC1CCCO1 (configuration not stated) | - | - | - | 0 | - | -
SMILES | Nrf2 inh | ERG-DNA inh | Nrf2 ARE act | ALOX12 inh | A549 tox | LDHA block
Cc1ccc(S(=O)(=O)N(CC(=O)O)Cc2ccc(Cl)c(Cl)c2)cc1 | - | - | - | 0 | - | 0
CCCCOc1ccc2c(C)c(C)c(=O)oc2c1 | - | - | - | ? | - | 0
CCCOc1ccc(C(=O)Nc2nc(-c3ccc(OC)cc3)c(C)s2)cc1OC | - | - | - | ? | - | 0
O=C(CN1CCN(S(=O)(=O)c2ccccc2F)CC1)Nc1ccccc1C(=O)c1ccccc1 | 15µM | 0 | 0 | 0 | 0 | 0
Cc1sc(NC(=O)Cc2ccc3c(c2)OCO3)nc1-c1ccc2c(c1)CCN2C(=O)c1cccc(F)c1 | 7.31µM | - | 0 | ? | 0 | 0
O=C(O)c1cc(/C=C/c2csc(-c3ccc(Cl)cc3)n2)nc2ccccc12 | - | - | - | ? | - | 0
C=CCn1c(SCc2nc3ccccc3nc2C)nnc1-c1ccoc1C | 0 | 0 | 0 | 32µM | 0 | 0
O=C(Cc1coc2cc3c(cc12)CCC3)NC1CCCCC1 | - | - | - | ? | - | 0
COc1ccccc1Cn1c(=S)[nH]c2cc(C(=O)N3CCN(c4ccccc4OC)CC3)ccc2c1=O | 0 | 0 | 0 | 0 | 0 | 0
Cc1ccc(S(=O)(=O)N(C)C)cc1NC(=O)COC(=O)CCNS(=O)(=O)c1ccccc1 | 0 | 0 | 0 | 0 | 0 | 0
COC(=O)C1=C(C)N(Cc2ccc(Br)cc2)C(=S)NC1c1cccc(Br)c1 (configuration not stated) | - | - | - | 39.8µM | - | -

Bioassay records as filed in PubChem BioAssay.
